# BAZ2B block: qHTS Assay for Inhibitors of BAZ2B; 360,000 compounds, 4.4% hits; AlphaScreen BAZ2B-H3K14Ac peptide displacement; Bromodomain adjacent to zinc finger domain protein 2B (Homo sapiens), Q9UIF8; Potency, µM (titrated, usually from 114 µM), for the others: at the top dose activity change, negative = inhibition, usual class: inhibitors; AID 504333, 2011; also: % is scaled to controls: 0 for no effect and ±100 for the full control effect; nearly all actives have a fitted effect of over 60% in size
#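 Multi-concentration screen (max 110 uM) measuring displacement of acetylated histone H3 peptide from BAZ2B by AlphaScreen, using 50 nM protein, 50 nM peptide and 10 ug/mL streptavidin donor plus Ni-chelate acceptor beads.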
# GLS inhibitor: qHTS for Inhibitors of Glutaminase (GLS). GLS enzymatic activity, qHTS titration. AID 624170, 2012. Glutaminase kidney isoform, mitochondrial (Homo sapiens), O94925. Potency, µM (titrated, usually from 45.5 µM), for inactives: top-dose activity change, negative = inhibition, actives largely listed as inhibitors. 410,000 compounds, 0.21% hits; also: % is scaled to controls: 0 for no effect and ±100 for the full control effect
#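 Coupled fluorescence readout: glutamate oxidase/HRP/Amplex Red detect glutamate formed by hKGA from L-glutamine (1 mM solution added). Buffer 45 mM KH2PO4 pH 8.2, 0.02% Tween-20; reads at t0 and 30 min RT.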
# JMJD2A Tudor: qHTS Assay for Inhibitors of JMJD2A-Tudor Domain. Lysine-specific demethylase 4A (Homo sapiens), O75164. AlphaScreen JMJD2A-Tudor / H3K4me3 peptide binding. Potency, µM (top dose mostly 114 µM), for the others: at the top dose activity change, negative = inhibition, most hits filed as inhibitors. 390,000 compounds, 4.4% hits. AID 504339, 2011; also: % is scaled to controls: 0 for no effect and ±100 for the full control effect; nearly all actives have a fitted effect of over 50% in size
# HP1b chromo inh: HTS for Inhibitors of HP1-beta Chromodomain Interactions with Methylated Histone Tails; 390,000 compounds, 0.56% hits; AlphaScreen HP1-beta / biotin-H3K9me3 peptide binding; AID 540317, 2011; Potency, µM (titrated, usually from 114 µM), inactives show at the top dose activity change, negative = inhibition, hits mostly inhibitors; also: nearly all actives have a fitted effect of over 70% in size
#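 HP1-beta protein (50 nM final) preincubated 30 min at room temperature with biotinylated H3(1-18)K9me3 peptide (50 nM) in PBS pH 7.4, 0.01% Tween-20, then compound added for 30 min. AlphaScreen streptavidin donor/nickel chelate acceptor beads (10 ug/mL final), 30 min dark, luminescence read.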
# G9a inh: qHTS Assay for Inhibitors of Histone Lysine Methyltransferase G9a | Histone-lysine N-methyltransferase EHMT2 (Homo sapiens), Q96KQ7 | G9a H3K9 monomethylation, AlphaScreen, 2 h | Potency, µM (highest dose often 102 µM), for the others: at the top dose activity, negative = inhibition, actives largely listed as inhibitors | 350,000 compounds, 8.8% hits | AID 504332, 2011; also: % is scaled to controls: 0 for no effect and ±100 for the full control effect; nearly all actives have a fitted effect of over 75% in size
#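 G9a (20 nM) was preincubated 15 min with compound, then reacted 2 h at room temperature with 500 nM biotin-H3K9 peptide and 20 µM SAM. Monomethyl-H3K9 detected by AlphaScreen using anti-H3K9me1 antibody.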
# An asterisk follows results filed as active; ? = inconclusive; nt = not tested or not shown; [ ] = dose if it differs, or a comment. In the library only some 10% were active in any assay of this set; here they are far more common. Calls follow the shape of the dose curve; as a rule, active = well fitted curve in the direction sought with a large enough effect; inconclusive = small, poorly fitted or top-dose-only effect, or another doubt; inactive = no such curve, though single readings can be large; an effect the other way counts as inactive or inconclusive. Potency is read from the fitted curve at half-maximal effect.
SMILES,BAZ2B block,GLS inhibitor,JMJD2A Tudor,HP1b chromo inh,G9a inh
Brc1ccccc1OCCNCc1ccccc1,50µM*,-8%,?,?,7.9µM*
C=C(C)c1cccc(C(C)(C)NC(=O)N2CCN(c3ccc(OC)cc3)CC2)c1,-10%,29%,-12%,-11%,?
Cc1nc2ccc(NC(=O)c3cc([N+](=O)[O-])cc([N+](=O)[O-])c3Cl)cc2s1,?,-18%,56µM*,?,6.3µM*
Cc1ccc(C2CC2c2n[nH]c(=S)n2-c2ccc(C)cc2)cc1 (stereo unspecified),-32%,46%,?,-15%,0.63µM*
Cc1cccc(NC(=O)C2CC(=O)n3cnnc3S2)c1 (stereo unspecified),?,6%,35µM*,-46%,?
COc1ccc(S(=O)(=O)Nc2cccc(S(=O)(=O)N3CCCCCC3)c2)cc1,9%,1%,-9%,30%,10%
O=C1NCCN1c1ncc([N+](=O)[O-])s1,6%,10%,-9%,16%,-1%[59 µM]
COc1cc(-c2nc(-c3ccccc3)c(-c3ccc(F)cc3)[nH]2)cc2c1OCO2,?,4%,-22%,-13%,-10%[59 µM]
COc1ccccc1-c1nccc(NCc2cccnc2)n1,nt,nt,nt,nt,-6%[0.501 µM]
CC(=O)c1ccc2c(c1)C1C=CCC1C(C(=O)O)N2 (stereo unspecified),6.3µM*,2.5µM*,6.3µM*,20µM*,-174%[12.7 µM]
Cc1csc(NC(=O)c2cnc3ccccc3n2)n1,-25%,5%,-34%,-25%,45µM*
CCOc1ccc2nc(NC(=O)CN3CCN(CC)CC3)sc2c1,-5%,7%,-8%,16%,45µM*
C1CCc2c(nnc3c2-c2nonc2CC3)C1,6%,-2%,-3%,23%,32µM*
O=C(COC(=O)CCOc1ccccc1)NCc1ccco1,32µM*,-8%,40µM*,?,?
Cc1cc(C)c(-c2cc(C(=O)Nc3cc(C)ccc3C)[nH]n2)c(O)c1,-7%,0%,-2%,46%,20%
CC1CCN(CC(=O)Nc2ccc(S(=O)(=O)N3CCCCC3)cc2)CC1,7%,1%,-6%,24%,nt
CC(=O)c1ccccc1NS(=O)(=O)c1ccc2c(c1)CC(=O)N2,-21%,3%,-27%,25%,?
CCCCn1c(N)c(N(CC(C)C)C(=O)C2CC(=O)N(Cc3ccccc3)C2)c(=O)[nH]c1=O (stereo unspecified),6%,3%,-1%,31%,14µM*
CC1CCc2ccccc2N1C(=O)c1cccs1 (stereo unspecified),7%,-4%,56µM*,?,26%[59 µM]
COc1ccc(NC(=S)N(Cc2ccc(C(=O)O)cc2)Cc2ccc(OC)c(OC)c2)cc1,7%,13%,-1%,20%,-49%
Cc1ccc2nc(/C(C#N)=C/c3ccc(-c4cccc(Cl)c4)o3)[nH]c2c1,?,-5%,-32%,20%,?
Cc1nn2c(=O)cc(COC(=O)c3c(F)cccc3Cl)nc2s1,30%,-1%,2%,38%,?
Cc1ccc2cc3cc(C(=O)N4CCN(c5ccccc5)CC4)sc3nc2c1,-2%,1%,-1%,24%,-3%[59 µM]
CCOc1cc(N2CCOCC2)c(OCC)cc1NC(=O)COC(=O)c1c(CC)noc1C,nt,2%,-13%,-1%,nt
CCOc1ccc(C(c2c(NC(=O)c3ccccc3)sc(C)c2C)N2CCN(C)CC2)cc1 (stereo unspecified),?,0%,-51%,-26%,?
SMILES,BAZ2B block,GLS inhibitor,JMJD2A Tudor,HP1b chromo inh,G9a inh
FC(F)Oc1ccc(NC(=S)Nn2cnnc2)cc1,-9%,-6%,?,-27%,6.3µM*
COc1cc(/C=C2/C(=O)NN(c3ccc(C)c(Cl)c3)C2=O)cc([N+](=O)[O-])c1O,32µM*,-30%,?,-18%,11µM*
CC1CCCCN1S(=O)(=O)c1ccc(C(=O)N2CCOCC2)cc1 (stereo unspecified),18%,0%,-6%,10%,56µM*
COc1cc(OC)c(OC)cc1CNc1cc(C)ccc1OC,nt,21%,40µM*,?,7.9µM*
CNC(=O)c1cc2cc(OC)ccc2oc1=N,-25%,18%,-7%,13%,56µM*
COC(=O)c1nn(-c2ccc(C)cc2)c2nnc(Cc3ccccc3)c(=O)n12,0%,-1%,0%,41%,18µM*
Cc1nc(-c2ccc([N+](=O)[O-])cc2)sc1C(=O)O,-8%,2%,-1%,33%,?
CC(C)(C)C(=O)Nc1ccc(C(=O)COC(=O)c2ccccn2)cc1,nt,1%,56µM*,27%,nt
CCC(O)c1nc2ccccc2n1Cc1cccc(Cl)c1 (stereo unspecified),-14%,0%,-7%,41%,9%[59 µM]
Cc1ccccc1OCCC(=O)OCC(=O)c1c(N)n(CC(C)C)c(=O)n(C)c1=O,nt,-2%,-20%,13%,nt
CCC(C)Oc1ccc(/C=C/c2[nH]c(=O)[nH]c(=O)c2[N+](=O)[O-])cc1OC (stereo unspecified),?,?,-20%,11%,?
c1ccc(NNC2=NCCS2)cc1,-14%,?,4µM*,?,50µM*
CC(C)(C)n1cnc2cc(NCc3ccccc3Cl)ccc21,32µM*,-10%,40µM*,?,16µM*
Cc1cccc(N(CC(=O)NC2CCCC2)C(=O)CS(=O)CC(=O)Nc2ccc3c(c2)OCO3)c1C (stereo unspecified),-11%,1%,-12%[57.1 µM],33%,7.9µM*
COc1ccc(N/N=C(/Oc2ccc([N+](=O)[O-])cc2)C(C)=O)cc1,?,11%,-26%,-20%,?
Cc1ccc(NC2c3ncccc3C(=O)N2c2ccccc2C)cc1C (stereo unspecified),20µM*,?,11µM*,-25%,?
CCOC(=O)C1CCCN(Cc2cn3c(-c4cccc(Br)c4)nnc3s2)C1 (stereo unspecified),?,-1%,-12%,31%,7%[59 µM]
c1ccc(Cn2nnnc2C(c2ccccc2)N2CCN(c3nc4ccccc4s3)CC2)cc1 (stereo unspecified),nt,-2%,1%,34%,2%[59 µM]
O=C(CSc1n[nH]c(-c2ccncc2)n1)NC1CCS(=O)(=O)C1 (stereo unspecified),0%,2%,89µM*,49%,?
O=C1CSC(=S)N1N1C(=O)c2cccc([N+](=O)[O-])c2C1=O,?,nt,nt,nt,6.3µM*
CCOc1c(Br)cc(CNc2ccc3c(c2)OCCO3)cc1OC,35µM*,9%,50µM*,-81%,3.2µM*
